About 17,000 (4.7%) of roughly 360,000 compounds were called active. Another 5% or so got no clear call; they are omitted. Rule as the data show it: active = activity change below about -50%; inconclusive = mostly about -30% to -49%; inactive = weaker than that. The full list was thinned out, with actives kept by preference.
% is scaled to controls: 0 for no effect and ±100 for the full control effect.

A short description of the experiment: qHTS for Inhibitors of Inflammasome Signaling: IL-1-beta AlphaLISA Primary Screen. The conditions noted are these: THP-1 LPS/ATP IL-1B secretion, 16 h; at 57.5 µM, active compounds read low. The essentials:
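THP-1 cells pretreated 1 hr with compounds (up to 57.5 uM final), then stimulated with LPS (250 ng/mL final) plus ATP (1.25 mM final); secreted IL-1B measured by AlphaLISA after 16 hr, decreased signal indicating inhibition.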
For orientation: Quantitative high-throughput screening tests each substance at several concentrations.
Take `C[C@H]1NS(=O)(=O)c2cc(Cl)ccc2O[C@@H]1c1ccccc1`: the activity change was 51.9% (inactive).
In the case of `Cc1ccc(S(=O)(=O)N2CCOCC2)cc1C(=O)Nc1ccccc1N1CCCC1`, the activity change is -1.43% (inactive).
As to `CC(=O)Nc1cc(-c2ccccc2F)cn2c(-c3cccc(C(F)(F)F)c3)cnc12`, the activity change is -13.7% (inactive).
On to `COc1ccc(Cl)cc1C=CC=Nc1ccc(S(N)(=O)=O)cc1`, for which the activity change was -101% (active).
Regarding `COc1ccccc1Oc1ccc(S(=O)(=O)Nc2cccnc2)cc1`, the activity change is -2.24% (inactive).
Then `O=C(CCN1CCCCC1)Nc1ccc(F)c(F)c1`, with -0.386% (inactive); and `COc1ccc2c(C)c(CCC(=O)NC3CC3)c(=O)oc2c1C`, with -19.2% (inactive).
Turning to `O=C(c1ccc(OC2CCN(Cc3ccccn3)CC2)cc1)N1CCCCCC1`, the activity change was 2.11% (inactive).
`Fc1ccc(-c2ccc(-c3nn4c(-c5ccco5)nnc4s3)o2)cc1`: the activity change is -8.52% (inactive).
With `COc1cc(/C=C/C(=O)OCC(=O)Nc2cccc(Oc3ccccc3)c2)ccc1O`, the activity change is 15.2% (inactive).
As to `Cc1cc(O)ccc1-c1cc(C(=O)NCc2cc(C(F)(F)F)cc(C(F)(F)F)c2)[nH]n1`, the activity change was -53.4% (active).
Turning to `Cc1cc(C)c2cc(CN(Cc3nnnn3Cc3ccc(F)cc3)C3CCCC3)c(=O)[nH]c2c1`, the activity change is 7.62% (inactive).
The figure for `Cc1cc(-n2nc(C)cc2C)n2nc(C)c(-c3ccccc3)c2n1` is -4.92% (inactive); for `CCOc1ccc(CCNC(=O)COC(=O)c2ccc(C)c(S(=O)(=O)N3CCOCC3)c2)cc1OCC` it is -2.62% (inactive); for `CCn1c(=O)c2ccccc2n(CC(=O)N2CCCc3ccccc32)c1=O` it is -0.244% (inactive).
The figure for `C#CCOCCOCCOCCNc1nc(N2CCN(C(=O)Cn3cc(CCO)nn3)CC2)nc(N2CCN(C(=O)Cn3cc(CCCN=C(N)N)nn3)CC2)n1` is 12.6% (inactive); for `O=C(NCCCN1CCOCC1)c1ccc([N+](=O)[O-])cc1[N+](=O)[O-]` it is 47.3% (inactive); for `CCN(CC)S(=O)(=O)c1ccc(N2CCCC2)c(NC(=O)c2ccc([N+](=O)[O-])o2)c1` it is -86.5% (active).
On to `COc1ccc(CC(N)c2csc(NC(=O)Nc3ccc(C(C)C)cc3)n2)cc1` (stereo unspecified), for which the activity change is -108% (active).
`Cc1ccc(-c2nc3ccc(Br)cn3c2Cc2ccccc2C(F)(F)F)cc1`: the activity change is 16.5% (inactive).
Then `CC(C)CCOc1ccc(C(=O)Nc2cc(S(=O)(=O)N3CCOCC3)ccc2N2CCOCC2)cc1`, with -18.6% (inactive); and `COc1ccc(/C=C/C(=O)c2ccc(OC)cc2O)cc1`, with -98.1% (active).
Consider `COc1ccccc1C(=O)NC(CCSC)C(=O)N1CCN(C(C)=O)CC1` (stereo unspecified), for which the activity change is -2.96% (inactive).
For `COc1ccccc1N1N=C(c2cccs2)CC1c1ccccc1` (stereo unspecified), the activity change is 24% (inactive).
Consider `ClC1(Cl)CC1CSc1ncn[nH]1` (stereo unspecified), for which the activity change was -1.77% (inactive).
Consider `COc1ccc(C2NC(=O)c3ccccc3N2)cc1` (stereo unspecified), for which the activity change was -24.2% (inactive).
Consider `O=C(Nc1ccncc1)c1c(F)cccc1F`, for which the activity change is -66.7% (active).
The figure for `COc1cccc(CN(C)CC(=O)NCc2ccccc2Cl)c1OC` is 1.26% (inactive).
Regarding `CCC1CCCCN1C(=S)NC(=O)c1ccco1` (stereo unspecified), the activity change was -6.58% (inactive).
`COc1ccc2c(CC(=O)OCC(=O)NC(N)=O)coc2c1`: the activity change is 0% (inactive).
On to `COc1cccc2sc(N(CCCN(C)C)C(=O)CCS(=O)(=O)c3ccccc3)nc12`, for which the activity change was -103% (active).
Take `CCc1ccc(OCC(=O)NCC(c2ccc(Cl)cc2)N2CCCCC2)cc1` (stereo unspecified): the activity change is -99.8% (active).
`CCn1c(NCCc2ccc(OC)c(OC)c2)nc2c1c(=O)n(C)c(=O)n2C`: the activity change was 5.08% (inactive).
Then `Cc1ccc(Nc2ccccc2N)cc1`, with -70% (active).
For `Cc1ccc(CN2CCN(Cc3cn(C)nc3-c3ccccc3)CC2CCO)o1` (stereo unspecified), the activity change is 40.4% (inactive).
Then `CCCNC(=O)c1cc(C2CCCN(C(=O)c3ccc4c(c3)CCO4)C2)on1` (stereo unspecified), with 25.3% (inactive).
Take `Cc1ccc(C(=O)Nc2c(-c3ccccc3)[nH][nH]c2=O)cc1`: the activity change was 0% (inactive).
Take `Cc1ccc(N2C(=O)CC(N3CCSCC3)C2=O)c(C)c1` (stereo unspecified): the activity change was 9.43% (inactive).
Consider `O=C(CC[C@H]1O[C@@H](n2ccc(=O)[nH]c2=O)[C@H](O)[C@@H]1O)N[C@H](Cc1ccccc1)C(=O)NCCCN1CCCC1=O`, for which the activity change is 15.8% (inactive).
Turning to `Cc1ccc(S(=O)(=O)N2[C@@H](Cc3ccccc3)CO[C@H]2CC(=O)OCc2ccccc2)cc1`, the activity change is -0.839% (inactive).
On to `Cc1noc(C)c1NC(=O)N(C)C[C@@H]1Oc2cc(Br)ccc2S(=O)(=O)N([C@@H](C)CO)C[C@H]1C`, for which the activity change was -11.1% (inactive).
Turning to `OCC1(Cc2ccccc2C(F)(F)F)CCN(Cc2ccncc2)CC1`, the activity change is 21.9% (inactive).
Take `FC(F)(F)Oc1ccc(NC(=S)NCc2ccccc2)cc1`: the activity change was -95% (active).
On to `COc1cc(OC)c(C(=O)NCc2ccc3c(c2)OCO3)cc1OC`, for which the activity change was 38% (inactive).
Turning to `CCOC(=O)[C@]12CCCC=C1N(CCC1=CCCCC1)C(=O)[C@H](CC(=O)N1CCOCC1)C2`, the activity change was 12.3% (inactive).
Then `COC(=O)[C@]12CCCCC=C1N(Cc1ccco1)C(=O)[C@H](CC(=O)NCCCCc1ccccc1)C2`, with 4% (inactive); and `O=C1c2ccccc2C(c2nc3ccccc3[nH]2)N1c1ccccc1` (stereo unspecified), with 81% (inactive).
Turning to `CC1(C(=O)Nc2ccccc2Br)CCN1C(=O)CC1CC1` (stereo unspecified), the activity change was 13.2% (inactive).
On to `COC1=NC2=NCCN2C(OC)=N1`, for which the activity change was 0.792% (inactive).
In the case of `CC1(c2cccc(N)c2)OCCO1`, the activity change is -13.4% (inactive).
As for `CC1CCN(CCCNC(=O)CN2C(=O)CSc3ccc(S(=O)(=O)N4CCCCC4)cc32)CC1`, the activity change was -0.367% (inactive).
The figure for `COc1cccc(CN(C)CC(O)COC(c2ccccc2)c2ccccc2C)c1` (stereo unspecified) is -77% (active); for `O=c1c(-c2ccc(Cl)cc2)[n+]([O-])c2ccccc2n1OCc1nc2ccccc2[nH]1` it is 14.2% (inactive); for `O=C(COc1ccccc1F)Nc1nc(-c2ccccn2)cs1` it is 33.3% (inactive).
Regarding `O=C(NCC1CCCO1)c1ccc2ccccc2n1` (stereo unspecified), the activity change was 3.35% (inactive).
As for `CCCCCC(=O)N1C[C@H](O)[C@@H](n2cc(COC(=O)c3ccccc3)nn2)C[C@@H]1c1ccc(C)cc1`, the activity change is -14.9% (inactive).

The values are drawn from PubChem BioAssay AID743279 (National Center for Advancing Translational Sciences (NCATS), 2014).
